Shown are actives, neighbours in structure and some others; about 7.5% of the full set was active somewhere.
HCMV inh = human cytomegalovirus inhibition; HFF cells, HCMV-luciferase reporter, 72 h; active compounds read low; activity change, negative = inhibition, % at 57.5 µM; actives 4.5% (n = 410,000); in the data active = activity change below about -60%; inconclusive = no clear call, values can overlap the other calls; inactive = above about -39%
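Two-dose cell screen: HFF monolayers treated with compounds and infected with luciferase-expressing HCMV at 1 PFU/cell, 72 h at 37C, then lysed for luciferase measurement.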
Vaccinia Venus = vaccinia inhibition (Venus reporter); Potency, µM (titrated, usually from 36.5 µM), without a hit: at the highest dose activity change, negative = inhibition, actives largely listed as inhibitors; actives 0.46% (n = 330,000); Vaccinia virus Venus reporter expression, fluorescence; AID 720580; calls by dose curve; tested in A549 cells; note: potency is the fitted concentration of half-maximal effect; nearly all actives have a fitted effect of over 30% in size
Giardia FBPA inh = blocks Giardia fructose-bisphosphate aldolase activity; A8B2U2; purified Giardia FBPA; Potency, µM (titrated, usually from 59.6 µM), inactives show at the highest dose activity, negative = inhibition, actives largely listed as inhibitors; actives 0.71% (n = 290,000); note: potency is the fitted concentration of half-maximal effect; nearly all actives have a fitted effect of over 55% in size
Target sequence (A8B2U2 whole entry, looked up): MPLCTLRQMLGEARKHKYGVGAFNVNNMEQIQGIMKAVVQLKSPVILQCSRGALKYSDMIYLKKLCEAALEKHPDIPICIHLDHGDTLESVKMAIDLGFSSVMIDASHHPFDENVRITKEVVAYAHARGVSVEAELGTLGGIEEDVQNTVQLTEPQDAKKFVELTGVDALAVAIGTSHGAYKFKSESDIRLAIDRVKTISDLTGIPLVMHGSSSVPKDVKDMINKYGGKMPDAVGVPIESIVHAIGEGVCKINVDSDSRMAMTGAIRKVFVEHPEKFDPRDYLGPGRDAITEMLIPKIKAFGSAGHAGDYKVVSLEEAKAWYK
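Giardia FBPA (40 nM reagent) was preincubated 10 min at RT with compound (up to 57.5 uM final), then substrate plus GAPDH/TPI/NAD/arsenate coupling system with diaphorase/resazurin was added; resorufin fluorescence (525/598 nm) was read after 20 min.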
FMDV antiviral = foot and mouth disease virus antiviral activity. Potency, µM (top dose mostly 57.9 µM), for inactives: at the highest dose activity change, negative = inhibition, most hits filed as inhibitors. FMDV antiviral cell-based qHTS. actives 1.2% (n = 410,000). AID 1159524; calls by dose curve; tested in HEK293T cells; note: read-out not given here; potency is the fitted concentration of half-maximal effect; nearly all actives have a fitted effect of over 45% in size
VACV mCherry inh = inhibitors of vaccinia virus infection (mCherry reporter signal); Vaccinia virus mCherry reporter infection, fluorescence; actives 0.63% (n = 310,000); AID 720579; Potency, µM (highest dose often 36.5 µM), without a hit: at the highest dose activity change, negative = inhibition, most hits filed as inhibitors; calls by dose curve; tested in A549 cells; note: potency is the fitted concentration of half-maximal effect; nearly all actives have a fitted effect of over 35% in size
HCV inh = inhibitors of hepatitis C virus infection; Potency, µM (highest dose often 41.8 µM), for the others: at the highest dose activity change, negative = inhibition, most hits filed as inhibitors; actives 3.4% (n = 340,000); AID 651820; Huh7.5.1 HCVcc-Cre infection, luciferase reporter, 44 h; note: potency is the fitted concentration of half-maximal effect
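Cells (1,000/well) were plated 4 h before compound, then infected with HCVcc-Cre virus (~0.5 moi). After 44 h further culture, infection was read as luciferase luminescence following a 15 min substrate incubation at room temperature.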
Starred values were filed as active, the others as inactive; i = inactive; ? = inconclusive; nt = no result shown; + = active, no number; [ ] = remark or other dose. Unless noted, calls come from the whole dose curve; as a rule, active = well fitted curve in the direction sought with a large enough effect; inconclusive = small, poorly fitted or top-dose-only effect, or another doubt; inactive = no such curve, though single readings can be large; an effect the other way counts as inactive or inconclusive. % is set by controls: 0 for no effect and ±100 for the full control effect.

SMILES	HCMV inh	Vaccinia Venus	Giardia FBPA inh	FMDV antiviral	VACV mCherry inh	HCV inh
C=C1C=C(C(F)F)n2ncc(C(=O)N3CCN(c4ccccc4)CC3)c2N1	nt	-25%	nt	nt	?	nt
COc1ccc(-n2c(SCCNCCO)nc3sc4c(c3c2=O)CCCC4)cc1	-9	-22%	8%	-7%	?	2.8µM*
COCCN1C(=O)COc2ccccc2C1C(=O)NC(C)(C)C (stereo not given)	-12	6%	nt	-21%	12%	nt
C#CCN1CC(COc2ccccc2)Oc2cccc(Oc3ccc(SC)c(C)c3)c2S1(=O)=O (stereo not given)	-3	nt	nt	nt	nt	nt
C=CCN(CC=C)c1ccc(/C=C/c2ccnc3ccccc23)cc1	nt	15%	nt	nt	-15%	nt
COc1ccc(C(=O)N[C@H](C(=O)NCCCSc2ccccc2)C(C)C)cc1	-5	-12%	nt	-28%	-3%	-20%
CCOC(=O)c1cnc(SCC(=O)Nc2ccc(N3CCOCC3)c(Cl)c2)nc1N	33	nt	4%	-7%	nt	1%
C=C[C@H]1CN2CC[C@H]1C[C@H]2[C@H](OC(=O)OCC)c1ccnc2ccc(OC)cc12	nt	-14%	nt	-15%	-17%	nt
Cc1ccc(C23CC4CC(CC(NC(=O)N5CCN(C)CC5)(C4)C2)C3)cc1	-6	?	4%	-30%	nt	13µM*
O=C1c2cccc(NCCNCCO)c2C(=O)c2cccc(NCCNCCO)c21	-99*	?	nt	0%	?	?
Cn1c(CCN2CCCCC2)nc2cc(NC(=O)COc3ccc(Cl)cc3)ccc21	-70*	nt	-14%	-15%	nt	?
CCOC(=O)c1cnc(SCC(=O)Nc2sc(C)c(C)c2C#N)nc1N	-64*	nt	8%	-8%	nt	-10%
CCCNC(=O)c1nnsc1S(=O)c1ccc(Cl)cc1 (stereo not given)	-101*	?	-23%	35µM*	?	?
COc1ccc(-c2noc(CSc3nnc(CCc4ccccc4)n3-c3ccccc3)n2)cc1OC	-31	-25%	1%	nt	-15%	11µM*
COc1ccc(N2CCN(C(=O)c3ccc(N(C)S(=O)(=O)c4ccc(C)cc4)cc3)CC2)cc1	?	-22%	-1%	?	-25%	?
Cn1nc(-c2ccc(C(=O)Nc3ccc(OC(F)(F)F)cc3)cc2)c2ccccc2c1=O	-33	?	nt	14µM*	?	nt
O=C(COc1ccc2ccccc2c1Br)Nc1cccnc1	-16	nt	nt	-12%	nt	?
CCOC(=O)COc1cccc2c(=O)n(CC(=O)NCc3ccccc3)ccc12	-70*	nt	9%	-10%	nt	-5%
COc1ccc(CN2C(=O)C(C)Nc3ncnc(N4CCN(c5ccccc5)CC4)c32)cc1 (stereo not given)	-13	?	nt	-18%	?	-26%
CCN(CC)c1ccc(NC(=O)CCc2c(C)nc3ncnn3c2C)c(C)c1	-3	-9%	nt	0%	-11%	nt
COc1ccc(OC)c(C2NC(=O)NC(C)=C2C(=O)Nc2cc(C)cc(C)c2)c1 (stereo not given)	53	-6%	nt	-11%	1%	nt
COc1ccc2[nH]cc(CCNc3ncncc3-c3ccc4c(c3)OCO4)c2c1	nt	nt	-21%	20µM*	nt	nt
CCN(CC)c1ccc(NC(=O)COc2ccc(-n3cnnn3)cc2)cc1	-21	-9%	nt	0%	?	22µM*
CCOC(=O)N1CCC(NC(=O)C2CCCN(Cc3nc(-c4ccc(CC)cc4)oc3C)C2)CC1 (stereo not given)	-87*	-29%	3%	?	-24%	2.5µM*
CC(C)(C)OC(=O)NCC(=O)NNC(=O)C(C(=O)OCc1ccccc1)c1ccccc1 (stereo not given)	6	nt	nt	-10%	nt	nt
SMILES	HCMV inh	Vaccinia Venus	Giardia FBPA inh	FMDV antiviral	VACV mCherry inh	HCV inh
CN1/C(=C\C(=O)C[n+]2cccc(Br)c2)C(C)(C)c2ccccc21	-83*	-10%	-10%	?	?	-25%
COc1ccccc1NC(=O)COC(=O)c1ccc(N2CCCC2=O)cc1	-14	nt	nt	-4%	nt	-10%
Cc1nn(-c2ccccc2)nc1C(=O)Nc1ccc2c(c1)OCCO2	-15	0%	nt	4%	-18%	?
Cc1ccc(C(C)C)c(OCC(=O)Nc2ccc3c(c2)nc(CCN2CCCCC2)n3C)c1	-81*	nt	-12%	-20%	nt	10µM*
COc1ccc(C(=O)/C=C/C(=O)N(CC(=O)NCCC(C)C)Cc2cccs2)c(O)c1	-100*	nt	2%	3.5µM*	nt	11µM*
COCCn1c(=O)c(-c2cccc(C#N)c2)nc2cnc(N3CCOCC3)nc21	nt	nt	-5%	-7%	nt	nt
COc1ccc(-c2cn[nH]c2-c2ccc(OCc3ccc([N+](=O)[O-])cc3)cc2O)cc1	-93*	-24%	3%	-27%	-14%	?
CC(C)=CCC/C(C)=C/CNC(=O)C[C@H]1C[C@H](C(=O)N(C(C)C)C(C)C)[C@@]2(C)c3[nH]c4cc(-c5ccco5)ccc4c3CCN2C1=O	-15	?	nt	0%	10µM*	-22%[8.37 µM]
CCOC(=O)c1cnc2cc(C(F)(F)F)ccc2c1N1CCN(c2cccc(Cl)c2)CC1	14	1%	nt	0%	0%	nt
CN(Cc1cn(Cc2cccc(Cl)c2)nn1)C1CN(Cc2cn(Cc3cccc(Cl)c3)nn2)S(=O)(=O)C1 (stereo not given)	-24	-7%	nt	-20%	-14%	nt
Cc1cc(Nc2cccc(C(F)(F)F)c2)ncn1	-7	-11%	nt	-9%	-19%	nt
CC(C(=O)Nc1ccccc1)N(C)Cc1cccs1 (stereo not given)	-4	-12%	-3%	-7%	-10%	6%
COc1ccc(CC(=O)Nc2cc(S(=O)(=O)N3CCCCC3)ccc2C)cc1OC	-69*	-27%	0%	?	?	10µM*
Cc1cc(C(F)F)nn1CC(=O)NC1C(=O)N2C(C(=O)O)=C(CSc3nnnn3C)CSC12 (stereo not given)	5	-5%	?	22%	i	7%
COc1ccc2nc(C)cc(NCc3ccc(F)cc3)c2c1	-9	33%	-24%	-6%	-11%	-30%
CC(/C=C/c1ccccc1)=N\Nc1ccccc1[N+](=O)[O-]	-73*	-9%	-1%	21%	-5%	-15%
O=c1cc(CSc2ccc(Cl)cc2)nc(-c2ccccc2)[nH]1	-35	-14%	0%	-26%	?	19%
O=C(c1cc(COc2ccc3ncccc3c2)on1)N1CCCCCC1	-37	-30%	-2%	-6%	-15%	?
O=C(Nc1cccc(S(=O)(=O)C(F)F)c1)c1ccc(Cl)c(S(=O)(=O)N2CCOCC2)c1	?	?	-3%	40µM*	i	13µM*
Cc1ccc(CSC2=Nc3ccccc3C3=NC(=O)CN23)cc1	?	nt	0%	-11%	nt	7.9µM*
O=C(NCCO)C(=O)Nc1cc2c3c(c1)CC(=O)N3CCC2	+	nt	12%	-13%	nt	9%
O=[N+]([O-])c1ccc(NC(=S)NCCc2ccc(Cl)cc2)cc1	-107*	11µM*	-4%	9%	?	?
CC(=O)Nc1ccc(-c2csc(NC(=O)c3ccc(C)o3)n2)cc1	39	-6%	-8%	0%	nt	-17%
CCOc1ccc(OC(=O)c2c(-c3ccccc3Cl)noc2C)cc1	-24	-20%	nt	40µM*	-13%	nt
